# Assay results taken from PubChem BioAssay (Tox21).
# Records with an inconclusive call do not appear. A call without a number means that no potency is given here. Some compounds were tested as several samples or in several runs, with calls that do not always agree. Activity calls are given as the source filed them. The call rests on the fitted dose curve; in most records, active means well fitted activation curve with a large enough effect in the repeat runs; inconclusive means weak or mixed curves; inactive means flat fitted curve, though single readings scatter.
# Test: A CellTox Green Cytotoxicity Assay to monitor cytotoxicity in HEK293 cells - 40 hour (AID 1224871); further: nearly all actives have a fitted effect of over 45% in size
# Conditions: CellTox Green fluorescence; series mostly up to 76.8 µM
# Source text: National Center for Advancing Translational Sciences [NCATS]
# NIH Chemical Genomics Center [NCGC]
# U.S. Environmental Protection Agency [EPA]
# National Institutes of Environmental Health Sciences [NIEHS]
# National Toxicology Program [NTP]
# Cell-based models are critical for drug discovery. Determining the natural cytotoxic effects resulting from test compounds is an essential research activity. A CellTox Green Cytotoxicity Assay to monitor cytotoxicity in real time of continues cell culture during 40 hours of the compound treatment was used to screen Tox21 10K library compounds in Hek293 cells. CellTox Green Cytotoxicity Assay is a nonlytic, homogeneous, biofluorescent method to measure cytotoxicity in cell culture after experimental manipulation. The assay system uses a proprietary asymmetric cyanine dye that is excluded from viable cells but preferentially stains the dead cell's DNA. […] Viable cells produce no appreciable increases in fluorescence. Therefore, the fluorescence signal produced by the binding interaction with dead cell DNA is proportional to cytotoxicity.
# The mixture of Hek293 cell suspension and reagents were dispensed at 600cells/6 ul/well in 1536-well tissue culture treated black solid bottom plates using a Multidrop dispenser. After the assay plates were incubated at a 37 C/5% CO2 incubator for 5 hours, 23 nL of compounds dissolved in DMSO, positive and negative controls was transferred to the assay plate by a pintool work station. The plates were incubated at 37 C for 40 hours. The fluorescence intensity were measured at 0h, 8h, 16h, 24h, 32h and 40h time points using ViewLux plate reader during compound treatment.
# Potency means the concentration at half of the fitted maximal effect.
row,Compound,Potency
1,c1cc[n+]2c(c1)-c1cccc[n+]1CC2,inactive
2,COP(=S)(OC)Oc1nc(Cl)c(Cl)cc1Cl,inactive
3,[Cl-].[Cl-].[Cl-].[Yb+3],inactive
4,CC(C)=CCN1CC[C@@]2(C)c3cc(O)ccc3C[C@@H]1[C@@H]2C,inactive
5,CC(Cl)CCl (stereo not given),inactive
6,NC(=O)C(Cl)Cl,inactive
7,O=[N+]([O-])[O-].[Tl+],inactive
8,O=NN(CCO)CCO,inactive
9,N#Cc1c[nH]cc1-c1cccc2c1OC(F)(F)O2,inactive
10,Nc1nc(N)c(N)c(N)n1,49.2 µM (active)
11,CC(C)(C)c1ccc(OP(=O)(Oc2ccccc2)Oc2ccccc2)cc1,inactive
12,CC(Cc1ccc(O)cc1)NCC(O)c1cc(O)cc(O)c1 (stereo not given),inactive
13,COc1nc(C)nc(NC(=O)NS(=O)(=O)c2ccccc2Cl)n1,inactive
14,O.O.O.O.O.O.O=S(=O)([O-])[O-].[Ni+2],inactive
15,C[C@]12C/C(=C/O)C(=O)C[C@@H]1CC[C@@H]1[C@@H]2CC[C@@]2(C)[C@H]1CC[C@]2(C)O,49.4 µM (active) and inactive
16,[F][Sn]([c]1ccccc1)([c]1ccccc1)[c]1ccccc1,1.55 µM (active)
17,ClSC(Cl)(Cl)Cl,inactive
18,CC(C)C(Nc1ccc(C(F)(F)F)cc1Cl)C(=O)OC(C#N)c1cccc(Oc2ccccc2)c1 (stereo not given),inactive
19,O=[N+]([O-])c1ccc(Cl)c(Cl)c1Cl,34.2 µM (active)
20,CCOP(=O)(OCC)Oc1nc(Cl)c(Cl)cc1Cl,inactive

row,Compound,Potency
1,Nc1cc(Cl)ccc1Cl,inactive
2,O=C(Nc1ccc(F)cc1F)c1cccnc1Oc1cccc(C(F)(F)F)c1,53.8 µM (active)
3,O=C(Cl)c1ccccc1F,inactive
4,CNC(C)(C)Cc1ccccc1,inactive
5,c1ccc2c(c1)cc1ccc3cccc4ccc2c1c34,inactive
6,CCN(CC)CCN1C(=O)CN=C(c2ccccc2F)c2cc(Cl)ccc21,inactive
7,Nc1ccc(Cl)cc1C(=O)c1ccccc1F,inactive
8,COP(=O)(OC)O/C(=C\Cl)c1cc(Cl)c(Cl)cc1Cl,inactive
9,CC(Cc1ccc(OCC(=O)O)cc1)NCC(O)c1csc(C(F)(F)F)n1 (stereo not given),inactive
10,CC(=O)O.CC(=O)O.CC(=O)O.CC(=O)O.CC(=O)O.CC(=O)O.CC(=O)O.O.O.[Cr].[Cr].[Cr],inactive
11,CC(C)[C@@H](Nc1ccc(C(F)(F)F)cc1Cl)C(=O)OC(C#N)c1cccc(Oc2ccccc2)c1 (stereo not given in full),inactive
12,CN1[C@@H]2CC[C@H]1CC(O)C2 (stereo not given in full),inactive
13,COC(=O)c1ccccc1S(=O)(=O)NC(=O)Nc1nc(C)nc(OC)n1,inactive
14,O=[N+]([O-])c1ccccc1-c1ccccc1,inactive
15,Cc1ccn2nc(S(=O)(=O)Nc3c(F)cccc3F)nc2n1,inactive
16,CC(=O)[O-].CC(=O)[O-].O.O.[Zn+2],inactive
17,CNC(=O)/C=C(\C)OP(=O)(OC)OC,inactive
18,Oc1ccc(Cl)c(Cl)c1,inactive
19,CC1CCCC1,inactive
20,[O]=[Cr][O][Cr]=[O],inactive
